From PubChem BioAssay
Unmarked numbers belong to inactive results. No rule for the calls is given here.

Target: Pantothenate synthetase (Mycobacterium tuberculosis (strain ATCC 25618 / H37Rv)) (UniProt P9WIL5)
Test: Coupled enzyme confirmation of inhibitors against recombinant Mtb PanC (AID 375);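 also: 0% = full reaction with vehicle and 100% = no enzyme background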
Settings: coupled enzyme assay; at 10 µM, stronger effect = higher value

Chain of Pantothenate synthetase (Mycobacterium tuberculosis (strain ATCC 25618 / H37Rv)) (P9WIL5 whole entry, looked up): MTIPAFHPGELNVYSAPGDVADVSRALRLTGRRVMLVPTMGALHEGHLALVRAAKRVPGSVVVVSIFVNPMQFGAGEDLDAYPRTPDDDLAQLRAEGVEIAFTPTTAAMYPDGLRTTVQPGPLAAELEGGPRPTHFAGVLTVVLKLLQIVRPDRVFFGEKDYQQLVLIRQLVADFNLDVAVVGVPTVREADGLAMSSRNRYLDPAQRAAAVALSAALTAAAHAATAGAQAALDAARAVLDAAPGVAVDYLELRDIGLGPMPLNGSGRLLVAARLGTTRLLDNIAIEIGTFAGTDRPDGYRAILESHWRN

Structure (SMILES)	inhibition
Cc1ccc(C(=O)CSc2nnc(CNc3ccc(C)cc3C)o2)cc1	7%
COc1ccc(/C(O)=C2/C(=O)C(=O)N(CCN(C)C)C2c2ccccn2)cc1OC (stereo not given)	0%
C=CCc1ccccc1OCC(O)CN1CCN(Cc2ccc3c(c2)OCO3)CC1 (stereo not given)	5%
Cc1cc(=O)n(CC(C)C)c(O)c1C#N	0%
CCc1cccc(NC(=O)Cn2cc3c(n2)CCCC3)c1	0%
CC(C)(C)OC(=O)NC(CCNC=C1C(=O)OC(C)(C)OC1=O)C(=O)O (stereo not given)	4%
CCOC(=O)C1CCN(c2c(NC3CCCc4ccccc43)c(=O)c2=O)CC1 (stereo not given)	2%
CCN(CC)c1ccc(CNc2ccc(Br)cn2)cc1	0%
N#Cc1c2n(c(=O)[nH]c1=O)CCCCC2	0%
CCOC(=O)c1cccc(NC2c3ccccc3C(=O)N2Cc2ccco2)c1 (stereo not given)	7%
CSc1ccc2c(c1)N(CCC1CCCCN1C)c1ccccc1S2 (stereo not given)	11%
O=C1c2ccccc2C(=O)N1CCCCN1CCN(CCCCN2C(=O)c3ccccc3C2=O)CC1	5%
CCn1c(SCc2nc3ccccc3c(=O)[nH]2)nnc1-c1cccnc1	4%
CCc1nn2c(N3CCOCC3)cc(C)nc2c1-c1ccc(F)cc1	0%
CN1CCN(C(=O)c2ccc(CS(=O)(=O)c3c(Cl)cccc3Cl)o2)CC1	16%
CC(C)CNS(=O)(=O)c1ccc(OCC(=O)Nc2ccc3c(c2)OCO3)c(Cl)c1	6%
CC(C)c1nccn1S(=O)(=O)c1cc(Cl)ccc1Cl	0%
Cc1c(N=C2SCC(=O)N2c2c(C)n(C)n(-c3ccccc3)c2=O)c(=O)n(-c2ccccc2)n1C	3%
COC(=O)c1ccccc1NC(=O)CC(NCc1ccccc1)C(=O)O (stereo not given)	0%
COc1ccc(OC)c(NC(=O)CCNS(=O)(=O)c2cccs2)c1	0%

Structure (SMILES)	inhibition
COc1cccc(N2CCN(CC(=O)Nc3nnc(-c4ccccc4)s3)CC2)c1	3%
Cc1ccc(S(=O)(=O)N2CCN(C(=O)CSC3CCCC3)CC2)c(C)c1	0%
COCc1[nH]nc2c1C(C1C=CCCC1)C(C#N)=C(N)O2 (stereo not given)	0%
CCc1cc2c(NCCC(=O)O)ncnc2s1	1%
O=C(CN1CCOCC1)N1CCN(C(=O)CN2CCOCC2)CC1	6%
COC(=O)c1cc(=O)n(Cc2ccc3c(c2)OCO3)c(=Nc2ccccc2)s1	7%
COc1cc(OC)nc(NC(=O)CSc2nc3ccccc3o2)n1	11%
COc1ccc(N(CC(=O)Nc2ccc3c(c2)OCO3)S(=O)(=O)c2c(C)nn(C)c2C)cc1	0%
COc1ccccc1C(=O)N1CCN(C(=O)COc2cccc(C)c2)CC1	3%
COc1ccc(OCC(=O)N2CCN(C(=O)COc3ccc(Br)cc3)CC2)cc1	0%
CC(=O)c1cccc(NC(=O)CCNS(=O)(=O)c2cccc3nsnc23)c1	0%
C/C=C/COC(=O)c1[nH]c2c(c1C)C(=O)CC(c1ccco1)C2 (stereo not given)	6%
COC(=O)c1ccc(CSc2nc(-c3ccc(OC)cc3)nc3c2c(=O)n(C)c(=O)n3C)o1	10%
O=C(O)CCc1ccc(-c2ccc(F)cc2)n1CCC(=O)O	0%
NC(=O)OCC(COC(N)=O)c1ccccc1	1%
CCc1nc2sc3c(c2c(=O)o1)CCCC3	0%
CCCCCC(=O)N1CC2(CC)CN(C(=O)CCCCC)CC(CC)(C1)C2=O	4%
Oc1ccccc1-c1cc(C(F)(F)C(F)F)[nH]n1	0%
N#CCSc1nc2c(c(C3CC=CCC3)c1C#N)CCC2 (stereo not given)	6%
CCN(CC)c1ccc(NC(=O)CN2C(=O)CC(C)(C)S(=O)(=O)c3ccccc32)c(C)c1	0%
